Experiment [1] addresses RAC-alpha serine/threonine-protein kinase (Homo sapiens) (UniProt P31749). The following applies: at 0.1 µM.
Experiment [2] has the same target. The following applies: at 1 µM.
In experiment [3] the target is RAC-beta serine/threonine-protein kinase (Homo sapiens) (UniProt P31751). The following applies: at 0.1 µM.
Experiment [4] has the same target. The following applies: at 1 µM.
The target of experiment [5] is RAC-gamma serine/threonine-protein kinase (Homo sapiens) (UniProt Q9Y243). The following applies: at 0.1 µM.
Experiment [6] has the same target. The conditions noted are these: at 1 µM.
Experiment [7] deals with G protein-coupled receptor kinase 6 (Homo sapiens) (UniProt P43250). The conditions noted are these: at 0.1 µM.
For experiment [8] the target is unchanged. The conditions noted are these: at 1 µM.
For experiment [9], the target named is T1, Rhodopsin kinase GRK7 (Homo sapiens) (UniProt Q8WTQ7).
T1 sequence (whole entry): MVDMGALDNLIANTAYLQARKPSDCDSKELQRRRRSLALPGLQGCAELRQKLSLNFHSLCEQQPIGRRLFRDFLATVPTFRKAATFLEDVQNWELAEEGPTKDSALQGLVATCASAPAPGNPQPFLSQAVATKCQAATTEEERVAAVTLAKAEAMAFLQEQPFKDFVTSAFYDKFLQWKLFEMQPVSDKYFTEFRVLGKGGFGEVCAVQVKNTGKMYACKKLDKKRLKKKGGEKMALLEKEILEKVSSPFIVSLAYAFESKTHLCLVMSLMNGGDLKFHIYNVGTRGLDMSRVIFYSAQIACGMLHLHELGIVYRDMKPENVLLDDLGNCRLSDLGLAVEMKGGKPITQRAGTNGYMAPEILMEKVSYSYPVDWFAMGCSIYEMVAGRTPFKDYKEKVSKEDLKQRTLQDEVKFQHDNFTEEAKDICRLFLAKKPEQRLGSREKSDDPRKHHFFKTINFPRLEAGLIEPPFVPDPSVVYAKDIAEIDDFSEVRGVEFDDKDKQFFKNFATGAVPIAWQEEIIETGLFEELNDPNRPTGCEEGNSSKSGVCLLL
The conditions noted are these: at 0.1 µM.

In experiment [10] the target is T1, Rhodopsin kinase GRK7 (Homo sapiens). The following applies: at 1 µM.

RAC-gamma serine/threonine-protein kinase (Homo sapiens), sequence (Q9Y243 whole entry): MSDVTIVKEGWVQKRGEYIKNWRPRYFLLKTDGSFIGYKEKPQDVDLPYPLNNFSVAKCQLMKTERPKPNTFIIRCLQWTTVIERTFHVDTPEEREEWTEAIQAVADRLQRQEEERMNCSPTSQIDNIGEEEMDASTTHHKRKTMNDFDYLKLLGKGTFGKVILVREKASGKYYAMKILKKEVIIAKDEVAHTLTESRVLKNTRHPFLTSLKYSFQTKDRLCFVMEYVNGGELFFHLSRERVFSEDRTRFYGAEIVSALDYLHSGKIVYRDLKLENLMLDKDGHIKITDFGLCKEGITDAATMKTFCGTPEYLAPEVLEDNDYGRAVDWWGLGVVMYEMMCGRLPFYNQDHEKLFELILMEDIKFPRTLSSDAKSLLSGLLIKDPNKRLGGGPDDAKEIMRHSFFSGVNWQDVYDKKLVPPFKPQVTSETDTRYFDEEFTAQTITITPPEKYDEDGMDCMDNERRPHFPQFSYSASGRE
RAC-beta serine/threonine-protein kinase (Homo sapiens), sequence (P31751 whole entry): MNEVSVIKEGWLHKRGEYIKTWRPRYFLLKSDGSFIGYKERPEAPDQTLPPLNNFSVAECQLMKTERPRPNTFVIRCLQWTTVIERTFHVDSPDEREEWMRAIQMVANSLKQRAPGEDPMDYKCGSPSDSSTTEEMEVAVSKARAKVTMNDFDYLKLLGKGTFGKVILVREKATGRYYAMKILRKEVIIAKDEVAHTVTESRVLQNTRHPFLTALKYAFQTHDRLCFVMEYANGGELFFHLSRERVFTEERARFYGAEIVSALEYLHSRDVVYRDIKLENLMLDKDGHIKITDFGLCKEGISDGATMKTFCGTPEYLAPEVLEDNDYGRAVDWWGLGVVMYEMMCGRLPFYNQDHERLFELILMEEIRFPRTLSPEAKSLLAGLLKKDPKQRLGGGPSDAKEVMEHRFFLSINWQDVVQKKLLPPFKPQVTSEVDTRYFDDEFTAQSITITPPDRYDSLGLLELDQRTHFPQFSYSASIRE
G protein-coupled receptor kinase 6 (Homo sapiens), sequence (P43250 whole entry, looked up): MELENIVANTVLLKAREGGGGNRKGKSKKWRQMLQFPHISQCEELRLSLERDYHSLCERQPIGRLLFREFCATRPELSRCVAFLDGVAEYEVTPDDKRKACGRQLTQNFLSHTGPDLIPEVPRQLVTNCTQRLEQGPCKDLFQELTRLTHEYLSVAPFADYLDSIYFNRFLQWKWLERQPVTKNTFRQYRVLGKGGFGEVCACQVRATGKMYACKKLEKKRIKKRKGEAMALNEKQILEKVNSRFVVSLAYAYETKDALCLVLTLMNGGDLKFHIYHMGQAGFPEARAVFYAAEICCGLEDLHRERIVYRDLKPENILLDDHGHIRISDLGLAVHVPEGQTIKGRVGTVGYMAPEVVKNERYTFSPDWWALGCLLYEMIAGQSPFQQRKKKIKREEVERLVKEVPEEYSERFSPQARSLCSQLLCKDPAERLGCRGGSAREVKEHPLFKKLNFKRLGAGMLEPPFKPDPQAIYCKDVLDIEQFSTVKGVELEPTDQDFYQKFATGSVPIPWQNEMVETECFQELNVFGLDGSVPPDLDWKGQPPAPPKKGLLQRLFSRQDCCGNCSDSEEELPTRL
RAC-alpha serine/threonine-protein kinase (Homo sapiens), sequence (P31749 whole entry): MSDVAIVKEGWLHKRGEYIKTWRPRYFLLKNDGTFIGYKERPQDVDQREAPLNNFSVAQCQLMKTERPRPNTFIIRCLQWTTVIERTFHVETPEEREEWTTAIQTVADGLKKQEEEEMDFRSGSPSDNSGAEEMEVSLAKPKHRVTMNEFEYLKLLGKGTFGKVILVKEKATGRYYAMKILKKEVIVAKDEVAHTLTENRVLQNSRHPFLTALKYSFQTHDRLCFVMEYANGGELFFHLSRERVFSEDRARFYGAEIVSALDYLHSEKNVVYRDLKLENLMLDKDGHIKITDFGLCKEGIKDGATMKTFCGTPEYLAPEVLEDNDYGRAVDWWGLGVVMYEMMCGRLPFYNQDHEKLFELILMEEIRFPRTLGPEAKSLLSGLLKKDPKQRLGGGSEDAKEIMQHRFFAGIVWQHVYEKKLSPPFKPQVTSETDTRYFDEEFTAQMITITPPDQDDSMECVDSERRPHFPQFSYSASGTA

Turning to `Cc1nnc(-c2ccc(C)c(-c3ccc(C(=O)Nc4cccc(C#N)c4)cc3)c2)o1`, the inhibition in experiment [1] was 0.44%; in experiment [2] it was 0.29%; in [3], 0.76%; in experiment [4] it was 0.57%; in [5], 1.16%; in [6], 1.22%. For the same molecule, the inhibition turned out to be 2.81% in experiment [7], 3.91% in [8], 2.5% in experiment [9] and 7.22% in experiment [10].
Take `CCn1c(-c2nonc2N)nc2cnc(Oc3cccc(NC(=O)c4ccc(OCCN5CCOCC5)cc4)c3)cc21`: the inhibition in experiment [1] was 1.6%; in experiment [2], 7.87%; in experiment [3] it was 2.69%; in experiment [4], 7.74%; in [5] it was 2.01%; in experiment [6] it was 7.9%. Moreover, the inhibition stood at 6.32% in [7], 9.42% in experiment [8], 1.38% in experiment [9] and 9.5% in experiment [10].
With `COc1cc2c(cc1Nc1nc(N3CCc4ccccc43)c3cc[nH]c3n1)N(C(=O)CN(C)C)CC2`, the inhibition in experiment [1] was 1.38%; in experiment [2], 1.39%; in [3] it was 0.6%; in [4], 1.42%; in experiment [5], 1.23%; in experiment [6] it was 1.23%. For the same molecule, the inhibition was 1.54% in experiment [7], -3.01% in [8], -0.63% in [9] and -6.08% in experiment [10].
Take `Cc1ccc(C(=O)NC2CCCCC2)cc1-c1ccc(C(=O)NCC2CC2)cc1`: the inhibition in [1] was found to be 0.04%; in experiment [2] it was 0.76%; in [3], 1.52%; in [4], 1.72%; in experiment [5] it was 2.01%; in [6], 0.64%. For the same molecule, the inhibition is -0.29% in experiment [7], -3.25% in experiment [8], 2.64% in [9] and 6.92% in [10].
With `CCc1cccc(NC(=O)Nc2ccc(Oc3ccc4nc(NC(=O)OC)[nH]c4c3)cc2)c1`, the inhibition in [1] is 1.36%; in experiment [2], 0.06%; in [3], 1.23%; in experiment [4], 1.45%; in experiment [5] it was 2.78%; in [6], -0.71%. Also, the inhibition in [7] was 2.37%; in experiment [8], 2.68%; in experiment [9], 4.8%; in experiment [10] it was 15.6%.
`NS(=O)(=O)c1ccc(N/N=C2\C(=O)Nc3ccc(C(=O)NCCc4c[nH]cn4)cc32)cc1`: the inhibition was 1.49% in experiment [1]; 0.74% in experiment [2]; 3.41% in experiment [3]; 1.59% in [4]; 1.65% in experiment [5]; 2.39% in experiment [6]. Also, the inhibition in experiment [7] amounted to 5.89%; in experiment [8] it was 9.39%; in experiment [9], 5.2%; in experiment [10] it was 7.5%.
Turning to `NCc1ccc(-c2nc(-c3ccc(Cl)c(O)c3)c(-c3ccncc3)[nH]2)cc1`, the inhibition is 0.06% in experiment [1]; 0.47% in [2]; -1.18% in [3]; -0.26% in experiment [4]; -0.23% in experiment [5]; 0.68% in [6]. The inhibition in experiment [7] is -0.28%; in experiment [8], -0.98%; in experiment [9], -2.26%; in [10], 2.84%.
For the molecule `CC1=C(C(=O)Nc2ccc3[nH]ncc3c2)C(c2ccc(F)cc2)NC(=O)N1` (stereo not given), the inhibition in [1] is -0.22%; in experiment [2], 0.8%; in experiment [3], 0.33%; in [4] it was 1.45%; in experiment [5], 0.5%; in experiment [6], 2.79%. The inhibition came out at 5.16% in experiment [7], 7.3% in [8], 2.44% in [9] and 6.49% in [10].
On to `COc1cc(C)c(NC(=O)CN(C)C)cc1Nc1nc(Nc2cccc(F)c2C(N)=O)c2cc[nH]c2n1`, for which the inhibition stood at 1.35% in experiment [1]; 0.96% in experiment [2]; 0.81% in [3]; 1.17% in [4]; 0.86% in [5]; 1.72% in experiment [6]. In addition, the inhibition in experiment [7] is 12.9%; in [8] it was 51.2%; in experiment [9], 8.5%; in experiment [10], 28.1%.
As for `Cc1ccc(NC(=O)c2ccnc(N3CCCC3)c2)cc1-c1ccc(C(=O)NCC2CC2)cc1`, the inhibition in experiment [1] was -2.27%; in [2], -3.57%; in experiment [3], -1.45%; in [4], -1.55%; in experiment [5] it was -3.88%; in [6], -2.23%. The inhibition in [7] amounted to 2.49%; in [8], 0.85%; in experiment [9], 5.08%; in experiment [10], 10.4%.
For the molecule `O=C1NC(=O)C(c2ccc(Cl)cc2)=C1Nc1ccc(Cl)c(C(=O)O)c1`, the inhibition was -1.69% in [1]; -1.52% in experiment [2]; -2.06% in [3]; -1.58% in experiment [4]; -1.65% in experiment [5]; -1.06% in [6]. Also, the inhibition is 2.37% in experiment [7], -0.84% in experiment [8], -5.23% in [9] and -4.79% in [10].
With `CS(=O)(=O)CCN(CC#N)Cc1ccc(-c2ccc3ncnc(Nc4ccc(OCc5cccc(F)c5)c(Cl)c4)c3c2)o1`, the inhibition in experiment [1] was -1.63%; in experiment [2], -3.32%; in experiment [3], -3.4%; in experiment [4] it was -2.91%; in experiment [5] it was -3.18%; in experiment [6], -0.79%. Also, the inhibition in experiment [7] is 0.99%; in experiment [8], 3.25%; in experiment [9], 6.9%; in [10], 2.37%.
For `Cn1cc(C=C2C(=O)Nc3cccnc32)c2ccccc21`, the inhibition in experiment [1] turned out to be 0.73%; in [2], 0.22%; in experiment [3] it was 1.08%; in experiment [4], 1.6%; in [5], 1.15%; in experiment [6] it was 0.99%. For the same molecule, the inhibition in experiment [7] was -1.62%; in experiment [8], 6.18%; in experiment [9], 3.02%; in [10], 10.6%.
`Nc1nc(-c2ccc3c(c2)C(=Cc2cc(Br)c(O)c(Br)c2)C(=O)N3)cs1`: the inhibition in experiment [1] is -2.07%; in experiment [2], -1.22%; in experiment [3], -2.78%; in experiment [4], -0.83%; in experiment [5], -2.54%; in experiment [6], -0.36%. Besides, the inhibition is 0.91% in [7], 10.7% in experiment [8], -6.85% in [9] and 22.8% in [10].
Regarding `NS(=O)(=O)c1cccc(-c2ccc3c(NC(=O)C4CC4)n[nH]c3c2)c1`, the inhibition was -2.14% in experiment [1]; -1.44% in experiment [2]; -4.21% in [3]; -1.31% in [4]; -1.31% in [5]; -2.99% in experiment [6]. The inhibition in [7] was 1.43%; in experiment [8], 2.82%; in [9], -7.07%; in [10] it was -0.65%.
Regarding `CCn1c(-c2nonc2N)nc2ccncc21`, the inhibition in experiment [1] was 0.31%; in [2], 0.51%; in [3], 0.98%; in experiment [4] it was 1.01%; in experiment [5] it was -0.4%; in experiment [6], -0.73%. For the same molecule, the inhibition in experiment [7] is 0.85%; in experiment [8], -3.7%; in experiment [9], 0.19%; in [10] it was 2.02%.
`CS(=O)(=O)CCNCc1nc(-c2ccc3ncnc(Nc4ccc(F)c(Cl)c4)c3c2)cs1`: the inhibition is 0.62% in experiment [1]; -0.01% in [2]; 0.07% in experiment [3]; 1.1% in experiment [4]; 1.52% in [5]; -0.89% in experiment [6]. Besides, the inhibition in experiment [7] is 1.59%; in [8] it was 3.85%; in experiment [9] it was 5.77%; in experiment [10], -4.62%.

(Values after ChEMBL document CHEMBL1961873, “Compounds: GSK PKIS; Assays: Nanosyn kinase panel” (2012).)
